In all, about 360,000 compounds went through this assay and about 520 (0.14%) were called active. Roughly 3% stayed inconclusive and do not appear here. This is one part of a sample in which actives are shown more often than they occur. Values without a mark were called inactive. Calls follow the shape of the dose curve; as a rule, active = well fitted inhibition curve with a large enough effect; inconclusive = small, poorly fitted or top-dose-only effect; inactive = no such curve, though single readings can be large or run the other way.
Potency is read from the fitted curve at half-maximal effect.

Rap guanine nucleotide exchange factor 3 (Homo sapiens), sequence (O95398 whole entry, looked up): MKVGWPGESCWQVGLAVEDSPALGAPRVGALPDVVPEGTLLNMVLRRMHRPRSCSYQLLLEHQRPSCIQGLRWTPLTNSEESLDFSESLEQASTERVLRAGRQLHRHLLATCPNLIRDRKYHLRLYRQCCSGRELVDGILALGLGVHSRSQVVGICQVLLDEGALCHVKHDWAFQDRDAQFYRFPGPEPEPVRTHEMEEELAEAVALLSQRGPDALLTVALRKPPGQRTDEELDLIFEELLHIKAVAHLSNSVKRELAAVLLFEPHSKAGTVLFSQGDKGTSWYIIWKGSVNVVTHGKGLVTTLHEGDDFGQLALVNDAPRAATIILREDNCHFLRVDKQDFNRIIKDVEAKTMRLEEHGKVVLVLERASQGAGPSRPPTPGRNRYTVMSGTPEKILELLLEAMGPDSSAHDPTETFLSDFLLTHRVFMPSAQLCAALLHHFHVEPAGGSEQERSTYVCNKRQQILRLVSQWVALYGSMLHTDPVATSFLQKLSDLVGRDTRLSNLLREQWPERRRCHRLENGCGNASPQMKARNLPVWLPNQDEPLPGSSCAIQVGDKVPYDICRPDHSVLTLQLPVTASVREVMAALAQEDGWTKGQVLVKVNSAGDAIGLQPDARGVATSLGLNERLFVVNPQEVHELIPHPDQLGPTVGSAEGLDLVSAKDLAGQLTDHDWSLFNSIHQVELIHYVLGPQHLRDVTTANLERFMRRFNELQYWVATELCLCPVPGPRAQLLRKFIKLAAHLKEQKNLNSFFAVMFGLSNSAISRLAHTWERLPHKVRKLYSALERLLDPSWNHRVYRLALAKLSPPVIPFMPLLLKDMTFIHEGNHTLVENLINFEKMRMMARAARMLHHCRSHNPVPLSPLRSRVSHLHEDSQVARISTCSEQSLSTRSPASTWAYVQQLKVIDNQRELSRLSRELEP

The target of this assay is Rap guanine nucleotide exchange factor 3 (Homo sapiens) (UniProt O95398). In words: qHTS for Antagonist of cAMP-regulated guanine nucleotide exchange factor 3 (EPAC1): primary screen. Also: nearly all actives have a fitted effect of over 50% in size.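 As to activity change, negative = inhibition: plate controls were vehicle for no effect and positive control for full effect.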 The conditions noted are these: EPAC1 GEF assay, Rap1b-BODIPY-GDP exchange fluorescence; series mostly up to 115 µM; activity change, negative = inhibition: at the top concentration. An excerpt:
In multi-cellular eukaryotic organisms, the effects of cAMP are transduced by two ubiquitously-expressed intracellular cAMP receptors, the classic protein kinase A/cAMP-dependent protein kinase (PKA/cAPK) and the more recently discovered exchange protein directly activated by cAMP/cAMP-regulated guanine nucleotide exchange factor (EPAC/cAMP-GEF). Both PKA and EPAC are ubiquitously expressed in all tissues, and an increase in intracellular cAMP levels will lead to the activation of both PKA and EPAC. Therefore, careful dissections of the individual role and relative contribution of EPAC and PKA within the overall cAMP signaling in various model systems are critical for further elucidating the mechanism of cAMP signaling. To date no EPAC-specific antagonists and agonist, as well as isoform-specific agonists have been reported, and developing EPAC-specific pharmacological probes to determine the physiological functions that EPAC play in the overall cAMP-mediated signaling remains a major challenge within the research field. Furthermore, identified regulators of EPAC may lead to new mechanism-based therapeutic strategies specifically targeting the EPAC / cAMP-signaling components as EPAC has been implicated to play important roles in major human pathological conditions such as diabetes, heart disease, and cancer. This qHTS will be used to screen the Molecular Libraries Small Molecule Repository (MLSMR) as a concentration-titration series using the NCGC unique quantitative screening (qHTS) platform to find inhibitors for EPAC1. In addition, this assay will also be used as a counterscreen for the EPAC2 qHTS. This fluorescent based assay is developed and validated for EPAC1 that measures exchange using EPAC effector Rap1 complex with BODIPY-GDP, a GDP analog with a tethered fluorophores. Inhibitors are identified by monitoring the change in fluorescence signal as the exchanged free BODIPY-GDP has a reduced fluorescence compared to Rap1-bound BODIPY-GDP. Decrease in signal (inhibition) is the desired outcome for the EPAC1 antagonist while no activity in this assay is desired for the EPAC2 antagonist counterscreen. de Rooij, J., Zwartkruis, F. J., Verheijen, M. H., Cool, R. H., Nijman, S. M., Wittinghofer, A., and Bos, J.L. (1998) Nature 396, 474-477 [2] Kawasaki, H., Springett, G. M., Mochizuki, N., Toki, S., Nakaya, M., Matsuda, M., Housman, D. E., and Graybiel, A. M. (1998) Science 282, 2275-2279 NIH Chemical Genomics Center [NCGC] NIH Molecular Libraries Probe Centers Network [MLPCN] MLPCN Grant: NS066510 Assay Submitter (PI): Xiaodong Cheng, The University of Texas, Medical Branch
Briefly, three uL of reagents (100 nM EPAC1, 250 nM RAP1B-BODIPY-GDP, 50 uM GDP) were dispensed into a 1536-well Greiner black solid-bottom medium binding assay plate. Controls and test compounds (23 nL) were transferred to the plate via a Kalypsys pin tool equipped with a 1536-pin array. The plates were centrifuged at 1,000 rpm for 15 seconds followed by 5 minute incubation at room temperature. The assay plates were read at 5 minute intervals for 30 minutes in the ViewLux plate reader using 480nm excitation and 540nm emission filters. The results were normalized to the […] positive control ATA and DMSO.
Background: Quantitative high-throughput screening tests each substance at several concentrations.
As for `Cc1nccn1-c1ccc(NC(=O)[C@H]2O[C@@H](n3ccc(=O)[nH]c3=O)[C@H](O)[C@@H]2O)cc1`, the “activity change, negative = inhibition” value is -7.46%.

As to `Cc1ccc(S(=O)(=O)NCCC(=O)NNC(=O)C2COc3ccccc3O2)cc1` (centres undefined), the “activity change, negative = inhibition” value is 8.04%.

For `CCCCCCN1CCN(C2CN(Cc3cn(Cc4ccc(F)cc4)nn3)S(=O)(=O)C2)CC1` (centres undefined), the “activity change, negative = inhibition” value is -0.786%.

With `CC(C)NC(=O)N1Cc2cc(C(=O)NCC(F)(F)F)nc(-c3cccc(-c4cc5ccccc5o4)c3)c2[C@@H]1CCO`, the “activity change, negative = inhibition” value is 7.65%.

In the case of `CCOC(=O)[C@]12CCC=C1N(Cc1cccc3ccccc13)C(=O)[C@H](CC(=O)NCc1cccc(C(F)(F)F)c1)C2`, the “activity change, negative = inhibition” value was -22.9%.

For `COC(=O)C[C@@H]1C=C[C@@H](NC(=O)c2cccnc2)[C@@H](CO)O1`, the “activity change, negative = inhibition” value was -6.55%.

Consider `CC(C)(C)NC(=O)C(CCc1ccccc1)n1c(=O)c(-c2ccccc2)nc2ccccc21` (centres undefined), for which the “activity change, negative = inhibition” value was -7.46%.

On to `Cc1ccc(S(=O)(=O)N2CCC(=O)N([C@H](COCc3ccccc3)C(C)C)CC2)cc1`, for which the “activity change, negative = inhibition” value is 9.8%.

In the case of `COc1ccc(CC(N)c2csc(NC(=O)Nc3ccc(C(C)C)cc3)n2)cc1` (centres undefined), the “activity change, negative = inhibition” value was -15.8%.

With `Cc1cc(Br)cn2c(Cc3ccsc3)c(-c3ccc(C#N)cc3)nc12`, the “activity change, negative = inhibition” value is -4.89%.

Take `Cc1ccc2nc(-c3ccco3)c(Cc3cccc(Cl)c3)n2c1`: the “activity change, negative = inhibition” value is -18.2%.

Take `CCC(C)Cn1c(O)cc2nn(-c3nc4ccccc4s3)c(=O)c-2c1C` (centres undefined): the Potency was 50.1 µM (active).

Consider `COC(=O)C1(C(=O)OC)C/C=C\CN(S(=O)(=O)c2ccccc2[N+](=O)[O-])CCC1`, for which the “activity change, negative = inhibition” value is -24.3%.

As to `C[N+](C)(C)CCNC(=O)c1c[nH]c2ccccc12`, the “activity change, negative = inhibition” value is -10.3%.

On to `COC(=O)[C@@]12C[C@@H](CC(=O)NCCCCc3ccccc3)C(=O)N(CCc3ccc(OC)c(OC)c3)C1=CCC(C)(C)C2`, for which the “activity change, negative = inhibition” value is -23.2%.

In the case of `O=C(NC1CCCC1)C1c2ccccc2OCC(=O)N1Cc1ccccc1` (centres undefined), the “activity change, negative = inhibition” value is -15.9%.

In the case of `COCCNC(=O)C1C(=O)Nc2ccccc2C(=O)N1c1ccc2c(c1)OCCO2` (centres undefined), the “activity change, negative = inhibition” value was -13.8%.

For `COc1ccc(C(=O)NCC[N+](C)(C)C)cc1`, the “activity change, negative = inhibition” value was 4.59%.

On to `CCCCCCN1CCN(C2CN(Cc3cn(CCCCCC)nn3)S(=O)(=O)C2)CC1` (centres undefined), for which the “activity change, negative = inhibition” value was -19.2%.

For the compound `CCOC(=O)[C@]12CCC=C1N(Cc1ccco1)C(=O)[C@H](CC(=O)N1CCSCC1)C2`, the “activity change, negative = inhibition” value is -20.2%.

`C=CCC[C@@H](CCCCC)OC(=O)/C=C/[C@@H](O)[C@H](O)C[C@H](O)CC=C`: the “activity change, negative = inhibition” value was -3.19%.

Consider `O=C(CCc1ccccc1Cl)Nc1ccc(S(=O)(=O)Nc2nccs2)cc1`, for which the “activity change, negative = inhibition” value is -9.94%.

For `O=C(C[C@H]1CC[C@@H](NC(=O)c2ccncc2)[C@@H](CO)O1)NCC1CC1`, the “activity change, negative = inhibition” value is -10.8%.

Take `CCCCC[C@H](C)N1C[C@@H](COCc2ccccc2)Oc2cc(N3CC[C@@H](N(C)C)C3)ccc2S1(=O)=O`: the “activity change, negative = inhibition” value is -13.4%.

Regarding `COC(=O)C[C@@H]1C=C[C@@H](NC(=O)c2ccc3c(c2)OCO3)[C@@H](CO)O1`, the “activity change, negative = inhibition” value was -14.3%.

With `C=C1C(=O)OC2C1CCC(C)=CCCC1(C)OC21` (centres undefined), the “activity change, negative = inhibition” value is -16.4%.

Take `CCOc1ccc(CCN2C(=S)N([C@@H](CC(C)C)CN3CCC[C@@H]3CN3C(=S)NC[C@@H]3Cc3ccc(O)cc3)C[C@@H]2Cc2ccc(O)cc2)cc1`: the “activity change, negative = inhibition” value is -20.9%.

`Fc1cccc(Cc2c(-c3cccc(Cl)c3)nc3ccc(Br)cn23)c1`: the “activity change, negative = inhibition” value is -9.71%.

With `COC(=O)[C@]12CCCCC=C1N(Cc1ccccc1)C(=O)[C@H](CC(=O)NCc1ccc(C)o1)C2`, the “activity change, negative = inhibition” value is -8.27%.

Consider `COc1ccc(OC)c(CN2C(=O)CCC2(C)c2nnnn2Cc2ccccc2)c1` (centres undefined), for which the “activity change, negative = inhibition” value was 38.3%.

Regarding `O=C(NCc1ccc(F)cc1F)[C@@H]1CCCN1C(=O)[C@@H]1CCCN1C(=O)c1cccc(Cl)c1`, the “activity change, negative = inhibition” value is 5.96%.

`COc1ccc(NC(=O)C(c2ccncc2)n2c(=O)c(-c3cc4ccccc4[nH]3)nc3ccccc32)cc1` (centres undefined): the “activity change, negative = inhibition” value was -8.06%.

Turning to `CCCCCc1c(Cc2ccccc2)ncn1CCc1ccccc1OC`, the “activity change, negative = inhibition” value was -18.1%.

On to `CCOC(=O)c1c(C)[nH]c(C(=O)OCC(=O)N2CCCC2=O)c1C`, for which the “activity change, negative = inhibition” value is -3.83%.

As to `OC(c1ccccc1)(c1ccccc1)C1CCN(CCCOc2ccccc2)CC1`, the “activity change, negative = inhibition” value is 16.4%.

As for `COc1ccc(C2=NN(c3nc4ccccc4s3)C(=O)C2)cc1`, the Potency was 79.4 µM (active).

Consider `COC(=O)[C@]12CCCCC=C1N(Cc1ccc3c(c1)OCO3)C(=O)[C@H](CC(=O)N1CCOCC1)C2`, for which the “activity change, negative = inhibition” value is -8.74%.

For `COC(=O)[C@@]12C[C@@H](CC(=O)NCc3cccc(C(F)(F)F)c3)C(=O)N(Cc3ccco3)C1=CCC(C)(C)C2`, the “activity change, negative = inhibition” value was -20.9%.

Consider `COc1ccc(-c2cc3n(n2)CCc2nc4ccccc4n2-3)cc1`, for which the “activity change, negative = inhibition” value was 3.51%.

For `CCCCCc1c(-c2ccc(OC)c(OC)c2)ncn1CCc1ccccc1OC`, the “activity change, negative = inhibition” value was -9.08%.

As for `OCCC#Cc1ccc(N2C(c3ccsc3)=Cc3ccc(F)cc3C2c2c[nH]c3ccccc23)cc1` (centres undefined), the “activity change, negative = inhibition” value was 1.44%.

In the case of `CCCCn1nnnc1C(c1cc2ccccc2o1)N(C)Cc1ccc(Cl)c(Cl)c1` (centres undefined), the “activity change, negative = inhibition” value was 7.34%.

For the compound `O=C(C(=O)N1CCN(c2ccccc2)CC1)c1ccc2c(c1)OCO2`, the “activity change, negative = inhibition” value is 1.25%.

`CC(=O)C[C@@H]1OC[C@H](CO)N1S(=O)(=O)c1ccc(C)cc1`: the “activity change, negative = inhibition” value was 9.07%.

The record behind these values is PubChem BioAssay AID720709 (National Center for Advancing Translational Sciences (NCATS), 2013).
